Compound activity as filed in PubChem BioAssay.
This is a sample that favours compounds with a hit; in the whole collection about 2.8% have one here.
NFkB SMM: NF-kappa-B p105 (human) binding | AID 624139 | Small molecule microarray, anti-His fluorescence binding | 17,000 compounds, 1.3% hits | calls only;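 active means spot fluorescence over background significantly raised, with a chance value under 7% in all four replicate spots of the compound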;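 further: probe protein is his-tagged human p50 processed subunit at 1 µg/ml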
STAT3 SMM: STAT3 (human) binding | P40763 | Small molecule microarray, His-STAT3 binding, anti-His fluorescence | calls only | 17,000 compounds, 0.2% hits;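 active means compounds whose four printed spots each show fluorescence over background unusually high for their array block, chance value under 7%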
Target sequence (P40763 whole entry, looked up): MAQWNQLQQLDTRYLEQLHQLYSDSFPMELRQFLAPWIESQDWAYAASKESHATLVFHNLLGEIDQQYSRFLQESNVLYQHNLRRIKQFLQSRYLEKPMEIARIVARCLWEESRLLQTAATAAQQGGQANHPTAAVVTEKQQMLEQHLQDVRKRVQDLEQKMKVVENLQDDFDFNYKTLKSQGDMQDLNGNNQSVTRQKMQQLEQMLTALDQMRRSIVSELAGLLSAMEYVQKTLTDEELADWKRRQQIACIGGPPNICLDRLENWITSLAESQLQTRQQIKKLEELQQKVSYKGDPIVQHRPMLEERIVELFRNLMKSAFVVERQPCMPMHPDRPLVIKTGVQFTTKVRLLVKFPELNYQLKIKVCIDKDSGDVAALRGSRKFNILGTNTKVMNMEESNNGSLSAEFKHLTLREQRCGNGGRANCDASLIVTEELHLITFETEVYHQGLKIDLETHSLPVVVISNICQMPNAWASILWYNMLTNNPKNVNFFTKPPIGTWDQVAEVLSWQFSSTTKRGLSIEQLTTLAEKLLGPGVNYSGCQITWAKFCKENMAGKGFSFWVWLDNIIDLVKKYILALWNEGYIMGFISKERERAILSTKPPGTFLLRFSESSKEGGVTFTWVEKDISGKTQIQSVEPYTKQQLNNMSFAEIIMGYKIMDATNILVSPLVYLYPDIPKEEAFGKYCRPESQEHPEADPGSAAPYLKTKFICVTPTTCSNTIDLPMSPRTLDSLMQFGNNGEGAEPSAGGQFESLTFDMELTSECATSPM
Myc binder: binds human c-Myc on microarray | P01106 | 17,000 compounds, 1.5% hits | small molecule microarray, His-c-Myc binding, anti-His fluorescence | calls only | AID 624141;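 active means spot fluorescence over background with P-value below 7% in all four replicate spots, showing protein binding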
p53 PUMA act: restores mutant p53 pathway signaling in SW480 cells; activation, % at 9.98 µM; 28,000 compounds, 1.5% hits; SW480 PUMA-promoter luciferase, p53 mutant reactivation; in the data active means activation above about 52%
mut p53 SMM: mutant p53 (human) binding; small molecule microarray binding, anti-GST fluorescence; calls only; 17,000 compounds, 0.4% hits; AID 624136;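 active means compounds whose four printed spots each glow above background more than chance allows, each with a p-value under 7%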
A number is an active result.

Screening COc1ccc(COCC23N=C4SCc5ccccc5CN4[C@H](c4ccccc4O2)[C@H]3CO[Si](C)(C)C(C)(C)C)cc1 returned NFkB SMM inactive, STAT3 SMM inactive, Myc binder inactive and mut p53 SMM inactive.
O=C(c1ccc([N+](=O)[O-])cc1)N(Cc1cc2ccccc2[nH]c1=O)c1ccccc1 was read as NFkB SMM inactive, STAT3 SMM inactive, Myc binder inactive, p53 PUMA act inactive and mut p53 SMM inactive.
`N#Cc1cc(C#N)c(SCCN2CCOCC2)nc1N` gave NFkB SMM inactive, STAT3 SMM inactive, Myc binder inactive, p53 PUMA act inactive and mut p53 SMM active.
COc1ccc(NC(=O)COc2ccccc2Cl)c([N+](=O)[O-])c1 was read as p53 PUMA act 84.3.
For O=C(CCSc1nnnn1-c1ccccc1)Nc1ccc(Cl)cc1 the results were p53 PUMA act inactive.
Cc1ccc(-c2nc3ccccc3s2)cc1NC(=O)COc1ccc(Br)cc1 was read as p53 PUMA act inactive.
Screening COc1ccc(-c2nc(Nc3nc(C)cc(C)n3)n[nH]2)cc1OC returned NFkB SMM inactive, STAT3 SMM inactive, Myc binder inactive, p53 PUMA act 85 and mut p53 SMM inactive.
COc1c(C=O)c(O)cc2c1C(=O)c1ccccc1C2=O was read as NFkB SMM inactive, STAT3 SMM inactive, Myc binder active, p53 PUMA act inactive and mut p53 SMM inactive.
Screening O=C(CSc1nnc(-c2ccc(Br)cc2)o1)Nc1ccc(Cl)cc1Cl returned p53 PUMA act inactive.
For CC(C)c1ccccc1OCC(=O)Nc1ccccc1C(N)=O the results were p53 PUMA act inactive.
`COC(=O)c1ccc(COc2ccc3c(C)cc(=O)oc3c2)o1` gave NFkB SMM inactive, STAT3 SMM inactive, Myc binder inactive, p53 PUMA act 62.9 and mut p53 SMM inactive.
For CC(=O)c1ccc(NC(=O)CNS(=O)(=O)c2cccc(Cl)c2)cc1 the results were p53 PUMA act 68.
For O=C(Nc1ccccc1C(=O)NCCOc1ccccc1)c1ccccc1I the results were NFkB SMM inactive, STAT3 SMM inactive, Myc binder inactive, p53 PUMA act inactive and mut p53 SMM inactive.
Screening COC(=O)[C@]1(C)CCC[C@@]2(C)[C@H]1CC=C(C)[C@@H]2CCc1ccoc1 returned NFkB SMM inactive, STAT3 SMM inactive, Myc binder inactive, p53 PUMA act inactive and mut p53 SMM inactive.
`O=C(OCc1cccc(C(=O)c2ccccc2)c1)c1ccc(-c2nnc(-c3ccccc3)o2)cc1` gave NFkB SMM inactive, STAT3 SMM inactive, Myc binder inactive, p53 PUMA act 71.3 and mut p53 SMM inactive.
O=C(NCc1ccccn1)c1cc(-c2ccccc2)on1 was read as NFkB SMM inactive, STAT3 SMM inactive, Myc binder inactive, p53 PUMA act 93 and mut p53 SMM inactive.
Screening CCOC(=O)c1c(NC(=S)Nc2cc(OC)c(Cl)cc2OC)sc(C)c1-c1ccccc1 returned p53 PUMA act inactive.
For O=C(CSc1nc2[nH]ncc2c(=O)n1-c1ccccc1)Nc1ccc(F)c(Cl)c1 the results were NFkB SMM inactive, STAT3 SMM inactive, Myc binder inactive, p53 PUMA act inactive and mut p53 SMM inactive.
`CS(=O)(=O)N(CC(=O)Nc1cccc(Br)c1)c1cccc(Cl)c1` gave NFkB SMM inactive, STAT3 SMM inactive, Myc binder inactive, p53 PUMA act inactive and mut p53 SMM inactive.
`CCCC(O)c1c(O)cccc1C1(O)CC(=O)C/C1=C\C(O)CC(=O)O` (stereo not given) gave NFkB SMM inactive, STAT3 SMM inactive, Myc binder inactive, p53 PUMA act inactive and mut p53 SMM inactive.
`O=C(Nc1ccccc1C(=O)OCc1cccc(C(=O)c2ccccc2)c1)c1ccccc1` gave p53 PUMA act inactive.
`Cc1ccc(OCC(=O)Nc2ccccc2C#N)cc1C` gave p53 PUMA act 83.
`Cc1nc2cc(NC(=O)NCc3ccco3)ccc2o1` gave NFkB SMM inactive, STAT3 SMM inactive, Myc binder inactive, p53 PUMA act 58 and mut p53 SMM inactive.
Screening O=C(COc1ccc(Cl)cc1CO)Nc1ccccc1F returned NFkB SMM inactive, STAT3 SMM inactive, Myc binder inactive, p53 PUMA act 128 and mut p53 SMM inactive.
`Cc1ccc(C)c(OCC(=O)Nc2cccc(-c3nnc(-c4ccco4)o3)c2)c1` gave p53 PUMA act 102.
COc1ccccc1OCC(=O)Nc1cccc(-c2nnc(-c3ccccc3)o2)c1 was read as NFkB SMM inactive, STAT3 SMM inactive, Myc binder inactive, p53 PUMA act 95 and mut p53 SMM inactive.
`COC(=O)c1ccccc1NC(=O)C(C)Oc1ccccc1` (stereo not given) gave NFkB SMM inactive, STAT3 SMM inactive, Myc binder inactive, p53 PUMA act inactive and mut p53 SMM inactive.
Screening Cc1cc(C(=O)NCc2ccco2)no1 returned NFkB SMM inactive, STAT3 SMM inactive, Myc binder inactive, p53 PUMA act inactive and mut p53 SMM inactive.
COC(=O)c1ccc(C2C(Oc3ccc(OC)cc3)C(=O)N2Cc2ccc(F)cc2)cc1 (stereo not given) was read as p53 PUMA act inactive.
Screening COCCNC(=O)c1ccccc1NC(=O)Nc1ccc(Cl)cc1 returned p53 PUMA act 61.2.
Screening CCc1cccc(OCC(=O)Nc2ccc(OC)cc2[N+](=O)[O-])c1 returned p53 PUMA act 91.0.
`O=C(COc1ccccc1[N+](=O)[O-])Nc1ccc2oc(-c3ccc(Cl)cc3)nc2c1` gave p53 PUMA act inactive.
For CCOC(=O)c1c(NC(=O)COc2cc(C)ccc2C)sc2c1CCC2 the results were p53 PUMA act inactive.
Screening Cc1ccc(CN2C(=O)C(O)(CC(=O)c3cccc(N)c3)c3cc(Cl)ccc32)cc1 (stereo not given) returned p53 PUMA act inactive.
For O=C(CC1(O)C(=O)N(Cc2ccc(Cl)cc2)c2ccccc21)c1cc2ccccc2oc1=O (stereo not given) the results were p53 PUMA act inactive.
For COc1cccc(OCC(=O)Nc2ccccc2[N+](=O)[O-])c1 the results were p53 PUMA act inactive.
`Nc1nc(SCC(=O)c2ccccc2)nc2sc3c(c12)CCC3` gave p53 PUMA act 113.
Screening C[C@H](CO)N1C[C@H](C)[C@@H](CN(C)C)OCCCC[C@H](C)Oc2ccc(NC(=O)Nc3cccc4ccccc34)cc2C1=O returned NFkB SMM inactive, STAT3 SMM inactive, Myc binder inactive, p53 PUMA act inactive and mut p53 SMM active.
For Cc1ccc2c(CC(=O)NCc3ccco3)coc2c1C the results were NFkB SMM inactive, STAT3 SMM inactive, Myc binder inactive, p53 PUMA act inactive and mut p53 SMM inactive.
COC(=O)C1=CO[C@@H](O[C@@H]2O[C@H](CO)[C@@H](O)[C@H](O)[C@H]2O)[C@H]2[C@@H]1[C@H](OC(=O)/C=C\c1ccc(O)cc1)C[C@]2(C)OC(C)=O was read as NFkB SMM inactive, STAT3 SMM inactive, Myc binder inactive, p53 PUMA act inactive and mut p53 SMM inactive.
C=CCOC(=O)C1=C[C@H](c2coc3ccccc3c2=O)C[C@H](OCc2ccc(CO)cc2)O1 was read as NFkB SMM inactive, STAT3 SMM inactive, Myc binder active and mut p53 SMM inactive.
For Cc1ccc(NC(=O)COc2ccc(Br)cc2Cl)c([N+](=O)[O-])c1 the results were p53 PUMA act 82.
